# In PubChem BioAssay AID624202 (National Center for Advancing Translational Sciences (NCATS), 2012):
# The whole screen tested about 380,000 compounds, of which about 4,000 (1.1%) were called active. Another 3% or so got no clear call; they are omitted. Calls follow the shape of the dose curve; as a rule, active = well fitted activation curve with a large enough effect; inconclusive = small, poorly fitted or top-dose-only effect; inactive = no such curve, though single readings can be large or run the other way. The list comes from a sample in which actives are over-represented; it also holds similar structures and randomly drawn compounds.
# Experiment: qHTS Assay to Identify Small Molecule Activators of BRCA1 Expression; also: nearly all actives have a fitted effect of over 80% in size
# Conditions: MCF7-BRCA1-FFLuc reporter, luminescence, 48 h; series mostly up to 46.1 µM; activation: at the top concentration
# Source text: Functionally, BRCA1 has been implicated in a wide array of cellular activities, including DNA damage repair, cell-cycle checkpoint control, growth inhibition, apoptosis, transcriptional regulation, chromatin remodeling, protein ubiquitylation, and mammary stem cell self-renewal and differentiation. Reduction in BRCA1 levels is associated with an increase in tumor growth and resistance to anti-estrogenic agents, such as tamoxifen, while an increase in BRCA1 expression leads to cell growth arrest and apoptosis. […] The frequent loss of BRCA1 expression in invasive breast cancers in the absence of somatic mutation has been attributed to numerous mechanisms, including hypermethylation of the BRCA1 promoter, exaggerated ubiquitylation of BRCA1 protein, and improper intracellular localization. […] Basal-like breast cancers (BLBCs) are associated with an aggressive clinical course, resistance to chemotherapy, and typically lack expression of estrogen receptor (ER), progesterone receptor (PR), and epidermal growth factor receptor 2 (HER2). BLBCs account for 10-17% of all breast cancers, have few therapeutic options, and are considered the biggest unmet need in the treatment of breast cancer. Conversely, tumors which maintain expression of functional BRCA1 are almost uniformly luminal type cancers, and are accordingly associated with more indolent clinical courses, responsiveness to endocrine therapies, and improved survival.
# As such, it is possible that an increase in BRCA1 expression would enable cellular differentiation and restore tumor suppressor function, resulting in delayed tumor growth and less aggressive, more treatable breast cancers. The long term goal of this proposal is to develop a novel prevention or therapeutic agent for breast cancer patients. To accomplish this goal, the overall objective of this proposal is to access the resources provided by the NIH Molecular Libraries Roadmap Initiative and the Molecular Libraries Probe Production Centers Network (MLPCN) to discover and develop new chemical activator probes that will increase BRCA1 expression and function.
# NIH Molecular Libraries Probe Production Network [MLPCN]
# NIH Chemical Genomics Center [NCGC]
# PI Name: Lisa Harlan-Williams, University of Kansas Medical Center
# 5microl of MCF7-BRCA1-FFLuc cell suspension (400 cells/microl in phenol-red free MEM) are dispensed into Greiner white solid bottom 1536-well assay plates, yielding a final well density of 2000 cells/well. Plates are incubated for 2 hours at 37 degrees C in 5% humidified CO2 to allow cell attachment. Compounds are then transferred via Kalypsys pin tool equipped with 1536-pin array (10nl slotted pins, V&P Scientific, San Diego, CA). The plates are then incubated at 37 degrees C in 5% humidified CO2 for 48 hours. The NCGC in-house luciferase substrate reagent, Buglite, is then added (2.5microl) and plates incubated for 15 minutes, before being transferred to a ViewLux high-throughput CCD imager (PerkinElmer) wherein single end-point measurements of luminescence are acquired using a clear filter. The positive control compound, genistein, will be pinned into dedicated control columns on each plate, including a 16-point 1:3 titration in duplicate, as well as a 10microM maximum activation control, allowing for the normalization of screening activity. DMSO will be pinned into a separate column as a negative control.
# All screening operations will be performed on a fully integrated robotic system (Kalypsys, San Diego, CA) containing one RX-130 and two RX-90 anthropomorphic robotic arms (Staubli, Duncan, SC). Library plates will be screened starting from the lowest and proceeding to the highest concentration. Vehicle-only plates, with DMSO being pin-transferred to columns 5-48, will be inserted uniformly at the beginning and the end of each library in order to monitor and record any shifts in the background, which can be affected by reagent dispensers or loss in enzyme activity over time. […]
# Potency is read from the fitted curve at half-maximal effect.
SMILES,Potency,activation
Cc1cc(/C=C2/SC(=O)N(CC(=O)OC(C)C)C2=O)c(C)n1C,2.51 µM (active),
CCC(=O)N1CCc2cc(CNC(=O)Nc3ccccc3Cl)ccc21,,0% (inactive)
CCCN(CCC)C(=O)Cn1c(=O)n(-c2ccc(Cl)cc2)c(=O)c2c3c(sc21)CCCCC3,,0.395% (inactive)
CCC(C)N(c1ccc(/C=C/c2ccnc3ccccc23)cc1)C(C)CC (stereo unspecified),,3.42% (inactive)
CCc1ccc(CNCc2c(C(=O)O)n(Cc3ccc(F)cc3Cl)c3cc(OC)ccc23)cc1,,-23.5% (inactive)
CCCN1CN=C(NS(=O)(=O)c2ccc(NC(C)=O)cc2)NC1,,12.3% (inactive)
Nc1nc(SCc2cccc(Br)c2)n[nH]1,,-2.4% (inactive)
S=c1[nH]c(=S)c2n[nH]nc2[nH]1,,10.8% (inactive)
CC(C)CC(CC(C)C)=NNC(=O)c1ccc(CSc2nncn2C)cc1,,3.02% (inactive)
CCS(=O)(=O)n1nc(-c2ccccc2)nc1SCc1ccccc1,3.98 µM (active),
COC(=O)C1=C(c2ccccc2)c2ccccc2S(=O)(=O)N1CC(=O)Nc1ccccc1C(F)(F)F,,-3.16% (inactive)
Cc1c(CCO)sc[n+]1CC(=O)c1ccc2ccccc2c1,,16.3% (inactive)
O=C(COc1ccc(Cl)cc1)NCCSc1ccccc1,,51.9% (inactive)
O=C(NC1CCCC1)c1cc(-c2ccccc2)on1,,3.84% (inactive)
O=C(N/N=C/c1cccc([N+](=O)[O-])c1)C1CC(=O)N(c2ccc(Br)cc2)C1 (stereo unspecified),,-32.2% (inactive)
CC1CCN(Cc2nc(-c3ccc(Cl)cc3)no2)CC1,8.91 µM (active),
COc1ccccc1CNS(=O)(=O)c1cc(C(=O)NCc2ccccn2)c(Cl)cc1Cl,,2.04% (inactive)
Cc1ccc2c(c1)N(CC(=O)NCC1CCCO1)C(=O)CO2 (stereo unspecified),,10.8% (inactive)
Cn1cccc1C(=O)OCC(=O)NCCc1ccccc1,,62.9% (inactive)
C=COC(=O)N1CCN(/[N+]([O-])=N/Oc2ccc([N+](=O)[O-])cc2[N+](=O)[O-])CC1,,-34.6% (inactive)
CCCOC1CCCN(C(=O)c2cc(COc3cncc(Cl)c3)on2)C1 (stereo unspecified),5.62 µM (active),
Cc1ccc(-c2nc3ccc(Cl)cn3c2Cc2ccccc2)cc1,10 µM (active),
O=C(NCCc1cccc(F)c1)C1CCCN(c2nc3ccccc3s2)C1 (stereo unspecified),,-15.9% (inactive)
Cc1cccc(N2CCN(c3ccc(C(=O)O)cc3NC(=O)c3ccccc3F)CC2C)c1 (stereo unspecified),,27% (inactive)

SMILES,Potency,activation
O=C(Nc1ccc2nccnc2c1)c1ccco1,10 µM (active),
O=C(CSc1n[nH]c(-c2cccs2)n1)N1CCCCC1,,55.6% (inactive)
COc1ccc(-n2c(SCC(N)=O)nc3c(oc4ccccc43)c2=O)cc1,,10.5% (inactive)
CC(C)(C)NC(=O)Cn1nnc(-c2ccccc2Cl)n1,12.6 µM (active),
Cc1cc(C)cc(NC(=O)Cn2c(=O)c3ccccc3n3nncc23)c1,,7.25% (inactive)
CCOc1ccc(C(=O)CCC(=O)NC2=NCCS2)cc1,,-0.556% (inactive)
COc1cc(OC)c(N(C)C(=O)c2cc3c(=O)oc4ccccc4c3s2)cc1Cl,,0.945% (inactive)
CCN(CC)S(=O)(=O)c1ccc(C(=O)N=c2sc3cccc(OC)c3n2C)cc1,,1.52% (inactive)
C=CCNC(=O)c1ccc2nc(-c3ccco3)c(-c3ccco3)nc2c1,,8.64% (inactive)
Cc1ccc2c(c1)-c1c(cnn1CC(=O)Nc1ccccc1C#N)CO2,,-22.3% (inactive)
CNCCCOc1cc2nc(N3CCCN(C)CC3)nc(NC3CCN(C)CC3)c2cc1OC,,0.186% (inactive)
COc1cccc(Nc2nc(N)c([N+](=O)[O-])c(NCc3ccco3)n2)c1,,0.078% (inactive)
COc1ccc(N(CC(=O)NC(C)(C)C)C(=O)c2ccco2)cc1,,1.11% (inactive)
COc1ccc(Nc2ncnc3sc(C)cc23)cc1,8.91 µM (active),
NC1=NC(c2cc(F)cc(F)c2)n2c(nc3ccccc32)N1 (stereo unspecified),,12.8% (inactive)
OC(c1nnc(-c2ccccc2)o1)c1cccs1 (stereo unspecified),11.2 µM (active),
CC1CCN(CC(=O)c2c[nH]c3ccccc23)CC1,,6.76% (inactive)
Fc1cccc(Cl)c1CSc1ccc(-c2ccco2)nn1,3.55 µM (active),
Cn1cccc1C(=O)Nc1nccs1,,55% (inactive)
CCn1nnnc1SCC(=O)Nc1ccc(N(C)C)cc1,,70.3% (inactive)
Cc1ccc(-c2nc(-c3ccncc3)no2)c(C)c1,5.01 µM (active),
Cc1nonc1C1CCCN1C(=O)c1cc(COc2cccc(C(F)(F)F)c2)on1 (stereo unspecified),,-1.32% (inactive)
O=C(Cn1nc(CNc2ccc(Cl)cc2)[n+]2c1CCCCC2)c1ccc(Cl)cc1,,-38.8% (inactive)
CCCCCn1c(=O)[nH]c2cc(C(=O)NCCN(C)CCCC)ccc2c1=O,,-3.6% (inactive)

SMILES,Potency,activation
COc1cccc(CNCc2c(C(=O)O)n(Cc3ccc(C)cc3)c3cc(C)ccc23)c1OC,,4.07% (inactive)
COc1ccccc1C(=O)NC(=S)NC12CC3CC(CC(C3)C1)C2,,-12.5% (inactive)
CCOc1ccc(OCC)c(NS(=O)(=O)c2ccc3[nH]c(=O)ccc3c2)c1,,9% (inactive)
O=C(Nc1ccccc1C(=O)N1CCCCC1)c1ccco1,,6.82% (inactive)
O=C(NCCCc1ccccc1)C(=O)c1c[nH]c2ccccc12,,61.3% (inactive)
COc1ccc(-c2nc3ccccc3s2)cc1NC(=O)COc1ccccc1C,,0% (inactive)
CCc1nnc(NC(=O)/C=C/c2ccc(C)o2)s1,11.2 µM (active),
OC(CBr)CN1CCCCC1 (stereo unspecified),,0% (inactive)
C/C(=C\C(=O)c1cccnc1)Nc1ccc(C)c(C)c1,12.6 µM (active),
CCc1ccc2nc(Nc3ncc(C(C)=O)c(C)n3)nc(C)c2c1,,0.142% (inactive)
CCOC(=O)Cn1c(=O)n(-c2ccccc2OC)c2nc(-c3cccc(F)c3)nc(C(N)=O)c21,,-41.4% (inactive)
COc1cc2nc(Cl)nc(NC3CC3)c2cc1OC,,0% (inactive)
Cc1cc(C)nc(NC(=O)Nc2ccccc2C(F)(F)F)n1,,-53% (inactive)
CC(C)c1ccc(OCC(O)CN2CCN(c3ccccn3)CC2)cc1 (stereo unspecified),,2.11% (inactive)
C/C(=N\Nc1cccc(C(=O)O)c1)c1ccc2c(c1)Nc1ccccc1S2,7.08 µM (active),
Cc1ccc2c(Cl)c(C(=O)NCCCn3ccnc3)sc2c1,,-2.83% (inactive)
CC(=O)c1ccc(NC(=O)c2nc(-c3ccc(C)cc3)n3c2CCCCC3)cc1,,-35.8% (inactive)
COCCCN1C(=O)c2ccc(C(=O)Nc3ccc(OC)cc3OC)cc2C1=O,,-22.3% (inactive)
O=C(COC(=O)Cc1ccc(Cl)cc1Cl)NCc1ccco1,,1.86% (inactive)
COc1ccccc1N1CCN(c2ncnc3onc(-c4ccc(F)cc4)c23)CC1,,-0.976% (inactive)
CCCC(=O)N1CCN(c2nc3c(OC)ccc(C)c3s2)CC1,,0% (inactive)
C/C(=N/NC(=O)c1ccc(NC(=O)c2ccc(F)cc2)cc1)c1ccccc1,12.6 µM (active),
Cc1ccc(S(=O)(=O)N2CCN(c3nc(-n4cnc5ccccc54)nc4ccccc34)CC2)cc1,,1.6% (inactive)
